# Assay results from PubChem BioAssay (EPA / NIEHS).
# Records with an inconclusive call do not appear. Activity calls are given as the source filed them. How the source made its calls, unless noted: active means hit-call score of the fitted dose curve at least 0.9, where 1 is the maximum; inactive means score below 0.9.
# Experiments:
# [1] = ACEA_ER_80hr: ACEA Biosciences xCELLigence Real-Time Cell Analysis on Estrogen Receptor Agonism for Proliferation (AID 2282667; active means hit-call score of the fitted dose curve at least 0.9, where 1 is the maximum); details: T47D proliferation, impedance (xCELLigence), 80 h
# Procedure, shortened: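 Real-time impedance growth kinetics of human T-47D breast cells read 80 h after dosing, gain-of-signal fitted relative to DMSO. Compounds: 1:4 serial series, top final concentration 100 uM, n = 2.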
# [2] = APR_HepG2_NuclearSize_24hr: Apredica 24-hour HepG2 Assay for Nuclear Size (AID 2282907); details: high-content imaging, actives raise or lower the signal
# Procedure, shortened: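 After fixation and permeabilization, 24-hr-treated HepG2 cells were stained with Hoechst 33342 and imaged on an ArrayScan (20x). Doses spanned 0.39–200 uM in duplicate. Nuclear diameter changes in either direction were fitted relative to 0.5% DMSO controls.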
# [3] = APR_HepG2_CellLoss_24hr: Apredica 24-hour HepG2 Assay for Cell Loss (AID 2282908); details: high-content imaging;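 on AC50: fit in both directions so a hit may be cell loss or gain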
# Procedure, shortened: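 Duplicate wells received compound at ten concentrations (0.39–200 uM; final DMSO 0.5% v/v). After fixation with formaldehyde, nuclei stained with Hoechst 33342 were imaged at 20x. Loss or gain of cell count was fitted relative to DMSO controls.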
# [4] = APR_HepG2_MicrotubuleCSK_24hr: Apredica 24-hour HepG2 Assay for Microtubule CSK Stabilty (AID 2282909); details: HepG2 microtubule cytoskeleton imaging, actives raise or lower the signal
# Procedure, shortened: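 Microtubule stability is scored from tubulin immunofluorescence in fixed HepG2 cells imaged at 20x. Cells receive ten compound concentrations up to 200 uM for 24 h; taxol and DMSO serve as positive and negative controls.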
# [5] = APR_HepG2_MitoticArrest_24hr: Apredica 24-hour HepG2 Assay for Mitotic Arrest (AID 2282910); details: high-content imaging, actives raise or lower the signal
# Procedure, shortened: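 Treatment lasted 24 hr in the human HepG2 line at 0.39–200 uM, solvent held at 0.5% DMSO. Fixed cells were stained with Hoechst 33342 and anti-phospho-histone H3, imaged at 20x, and analysed by gain- or loss-of-signal fitting against DMSO.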
# [6] = APR_HepG2_MitoMembPot_24hr: Apredica 24-hour HepG2 Assay for Mitochondrial Membrane Potential (AID 2282911); details: imaging, actives raise or lower the signal
# Procedure, shortened: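 Mitochondrial membrane potential imaged via MitoTracker Red CMXRos (250 nM, 30 min pre-fixation) in fixed HepG2 cells with Hoechst nuclear identification. Ten concentrations 0.39–200 uM, 24 h treatment, 0.5% DMSO; CCCP as positive control.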
# [7] = APR_HepG2_MitoMass_24hr: Apredica 24-hour HepG2 Assay for Mitochondrial Mass (AID 2282912); details: high-content imaging, actives raise or lower the signal
# Procedure, shortened: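 Readout: fluorescence of MitoTracker Red CMXRos (250 nM, added 30 min pre-fixation) in fixed HepG2 cells imaged by HCS. Exposure lasted 24 hr at 0.39–200 uM; increases and decreases were both fitted relative to DMSO.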
# [8] = APR_HepG2_p53Act_24hr: Apredica 24-hour HepG2 Assay for p53 Activation (AID 2282913); details: high-content imaging, actives raise or lower the signal;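 further: p53 protein immunofluorescence averaged per cell in HepG2 with Hoechst nuclei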
# Procedure, shortened: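 Fluorescence imaging of formaldehyde-fixed HepG2 cells labelled for p53 and with Hoechst, 24 h after dosing (0.39–200 uM, duplicate wells, 0.5% v/v DMSO). Signal fitted in both directions relative to DMSO.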
# [9] = APR_HepG2_CellCycleArrest_72hr: Apredica 72-hour HepG2 Assay for Cell Cycle Arrest (AID 2282914); details: high-content imaging, actives raise or lower the signal
# Procedure, shortened: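 Read-out: nuclear DNA content from Hoechst 33342 high-content imaging (20x, six fields/well) after 3.7% formaldehyde fixation, fitted bidirectionally against DMSO. Treatment was 72 h in HepG2, ten concentrations 0.39–200 uM, duplicate, 0.5% DMSO.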
# [10] = APR_HepG2_CellLoss_72hr: Apredica 72-hour HepG2 Assay for Cell Loss (AID 2282915); details: high-content imaging
# Procedure, shortened: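 HepG2 cells were exposed for 72 hr to compounds at 0.39–200 uM (ten concentrations, duplicate) in 0.5% v/v final DMSO. Nuclei were stained with Hoechst 33342 after 3.7% formaldehyde fixation, imaged at 20x, and counted; fits bidirectional versus DMSO.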
# [11] = APR_HepG2_P-H2AX_72hr: Apredica 72-hour HepG2 Assay for H2AX Phosphorylation (AID 2282916); details: imaging, actives raise or lower the signal;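 further: phospho-histone H2A.x immunostain intensity per cell marking DNA damage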
# Procedure, shortened: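 Phospho-H2A.x imaging endpoint in HepG2 after 72 hr compound exposure (0.39–200 uM, duplicate wells). Activity derived by bidirectional curve fitting with DMSO as baseline.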
# [12] = APR_HepG2_MitoMembPot_72hr: Apredica 72-hour HepG2 Assay for Mitochondrial Membrane Potential (AID 2282917); details: imaging, actives raise or lower the signal
# Procedure, shortened: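 HepG2 cells exposed 72 h to compounds at 0.39–200 uM (0.5% v/v DMSO, duplicates); MitoTracker Red CMXRos 250 nM loaded 30 min before 3.7% formaldehyde fixation, imaged by HCS fluorescence. Bidirectional fit versus DMSO.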
# [13] = APR_HepG2_MitoticArrest_72hr: Apredica 72-hour HepG2 Assay for Mitotic Arrest (AID 2282918); details: high-content imaging, actives raise or lower the signal
# Procedure, shortened: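 High-content imaging of fixed human HepG2 cells after 72 h compound exposure (0.39–200 uM, duplicates, 0.5% DMSO); mitotic arrest scored from phospho-histone H3 and nuclear Hoechst staining relative to DMSO.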
# [14] = APR_HepG2_MicrotubuleCSK_72hr: Apredica 72-hour HepG2 Assay for Microtubule CSK Stabilty (AID 2282919); details: HepG2 microtubule cytoskeleton, high-content imaging, actives raise or lower the signal
# Procedure, shortened: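 Ten-point dosing (0.39–200 uM, 0.5% DMSO) of HepG2 for 72 hr, with taxol as the cytoskeletal positive control. The cells were formaldehyde-fixed and then stained with alpha-tubulin/Cy5 and Hoechst. Imaging at 20x used a −2 um Z offset for tubulin.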
# [15] = APR_HepG2_P-H2AX_24hr: Apredica 24-hour HepG2 Assay for H2AX Phosphorylation (AID 2282920); details: high-content imaging, actives raise or lower the signal
# Procedure, shortened: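 High-content imaging of phospho-histone H2A.x immunofluorescence, nuclei counterstained with Hoechst 33342, in fixed HepG2 cells. Compounds ran 0.39–200 uM in duplicate for 24 h, final DMSO 0.5%. Signal change fitted both directions against DMSO.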
# [16] = APR_HepG2_StressKinase_72hr: Apredica 72-hour HepG2 Assay for Stress Kinase (AID 2282921); details: HepG2 stress kinase (phospho-c-Jun) imaging, actives raise or lower the signal
# Procedure, shortened: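 Stress kinase signal reflects nuclear phospho-c-Jun staining in fixed, permeabilized cells exposed 72 h to compound at 0.39–200 uM; DMSO-normalized, fitted for increases or decreases.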
# [17] = APR_HepG2_StressKinase_24hr: Apredica 24-hour HepG2 Assay for Stress Kinase (AID 2282922); details: HepG2 stress kinase (phospho-c-Jun) imaging, actives raise or lower the signal
# Procedure, shortened: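 After 24 hr compound treatment (up to 200 uM, final DMSO 0.5% v/v), HepG2 cells are fixed and multiplex-labeled; phospho-c-Jun intensity is captured by high-content fluorescence imaging and analyzed relative to DMSO.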
# [18] = APR_HepG2_p53Act_72hr: Apredica 72-hour HepG2 Assay for p53 Activation (AID 2282923); details: high-content imaging, actives raise or lower the signal;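 further: average cellular p53 protein immunofluorescence intensity in HepG2 cells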
# Procedure, shortened: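 Fixed-cell p53 staining (sheep primary, Cy5 secondary) measured by fluorescence imaging following 72 hr treatment at 0.39–200 uM in 0.5% DMSO; DMSO served as negative control and baseline.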
# [19] = APR_HepG2_MitoMass_72hr: Apredica 72-hour HepG2 Assay for Mitochondrial Mass (AID 2282924); details: high-content imaging, actives raise or lower the signal;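 further: MitoTracker Red CMXRos stain intensity per cell imaged as mitochondrial mass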
# Procedure, shortened: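 Steps: treat HepG2 72 hr (0.39–200 uM, duplicate wells); load MitoTracker Red CMXRos, 250 nM, 30 min; fix with 3.7% formaldehyde, permeabilise with 0.5% Triton X-100; capture images, nuclei via Hoechst 33342; fit bidirectionally against DMSO.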
# [20] = APR_HepG2_CellCycleArrest_24hr: Apredica 24-hour HepG2 Assay for Cell Cycle Arrest (AID 2282905); details: imaging, actives raise or lower the signal;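 further: cell cycle arrest scored as ratio of 2N to 4N nuclear DNA content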
# Procedure, shortened: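 Step one: dose HepG2 with test compounds, 0.39–200 uM, 0.5% DMSO, 24 hr. Step two: fix, permeabilize, stain nuclei with Hoechst 33342. Step three: image six fields per well at 20x, quantify DNA content, fit bidirectionally relative to DMSO.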
structure (smiles),measurement,setting,value
CC(C)(C)c1cc(O)c(C(C)(C)C)cc1O,outcome,[1],inactive
same,outcome,[2],inactive
same,AC50,[3],53.6 µM (active)
same,outcome,[4],inactive
same,AC50,[5],83.6 µM (active)
same,outcome,[6],inactive
same,AC50,[7],82.8 µM (active)
same,AC50,[8],79.8 µM (active)
same,AC50,[9],51.3 µM (active)
same,AC50,[10],51.6 µM (active)
same,AC50,[11],36 µM (active)
same,AC50,[12],104 µM (active)
same,AC50,[13],11.8 µM (active)
same,outcome,[14],inactive
same,AC50,[15],79.4 µM (active)
same,outcome,[16],inactive
same,AC50,[17],93.1 µM (active)
same,AC50,[18],12.5 µM (active)
same,outcome,[19],inactive
O=c1c(O)c(-c2ccc(O)c(O)c2)oc2cc(O)cc(O)c12,AC50,[1],26.4 µM (active)
same,outcome,[2],inactive
same,outcome,[3],inactive
same,outcome,[4],inactive
same,outcome,[5],inactive
same,AC50,[6],64.2 µM (active)
same,outcome,[7],inactive
same,outcome,[8],inactive
same,AC50,[9],103 µM (active)
same,AC50,[10],22.6 µM (active)
same,AC50,[11],68.1 µM (active)
same,outcome,[12],inactive
same,outcome,[13],inactive
same,outcome,[14],inactive
same,AC50,[15],48.6 µM (active)
same,outcome,[16],inactive
same,outcome,[17],inactive
same,outcome,[18],inactive
same,AC50,[19],7.83 µM (active)
O=c1[nH]cc(F)c(=O)[nH]1,outcome,[1],inactive
same,outcome,[2],inactive
same,outcome,[3],inactive
same,outcome,[4],inactive
same,outcome,[5],inactive
same,outcome,[6],inactive
same,outcome,[7],inactive
same,outcome,[8],inactive
same,AC50,[9],1.52 µM (active)
same,AC50,[10],2.45 µM (active)
same,outcome,[11],inactive
same,outcome,[13],inactive
same,outcome,[14],inactive
same,outcome,[15],inactive
same,outcome,[16],inactive
same,outcome,[17],inactive
same,outcome,[18],inactive
same,outcome,[19],inactive
OC[C@@H](O)[C@@H](O)[C@H](O)[C@H](O)CO,outcome,[1],inactive
same,outcome,[2],inactive
same,outcome,[3],inactive
same,outcome,[4],inactive
same,outcome,[5],inactive
same,outcome,[6],inactive
same,outcome,[7],inactive
same,outcome,[8],inactive
same,outcome,[9],inactive
same,outcome,[10],inactive
same,outcome,[11],inactive
same,outcome,[12],inactive
same,outcome,[13],inactive
same,outcome,[14],inactive
same,outcome,[15],inactive
same,outcome,[16],inactive
same,outcome,[17],inactive
same,outcome,[18],inactive
same,outcome,[19],inactive
CCCCCCCCCCCC(=O)OC,outcome,[20],inactive
same,outcome,[2],inactive
same,outcome,[3],inactive
same,outcome,[4],inactive
same,outcome,[5],inactive
same,outcome,[6],inactive
same,outcome,[7],inactive
same,outcome,[8],inactive
same,outcome,[9],inactive
same,outcome,[10],inactive
same,outcome,[11],inactive
same,outcome,[12],inactive
same,outcome,[13],inactive
same,outcome,[14],inactive
same,outcome,[15],inactive
same,outcome,[16],inactive
same,outcome,[17],inactive
same,outcome,[18],inactive
same,outcome,[19],inactive
Cc1ccc(C)c(O)c1C,outcome,[20],inactive
same,outcome,[2],inactive
same,outcome,[3],inactive
same,outcome,[4],inactive
same,outcome,[5],inactive
same,outcome,[6],inactive
same,outcome,[7],inactive
same,outcome,[8],inactive
same,AC50,[9],12 µM (active)
same,AC50,[10],12.4 µM (active)
same,outcome,[11],inactive
same,outcome,[12],inactive
same,AC50,[13],13.4 µM (active)
same,outcome,[14],inactive
same,outcome,[15],inactive
same,outcome,[16],inactive
same,outcome,[17],inactive
same,AC50,[18],16.9 µM (active)
same,AC50,[19],9.74 µM (active)
CC1=C(/C=C/C(C)=C/C=C/C(C)=C/CO)C(C)(C)CCC1,outcome,[1],inactive
same,outcome,[2],inactive
same,AC50,[3],90.6 µM (active)
same,outcome,[4],inactive
same,AC50,[5],81.6 µM (active)
same,outcome,[6],inactive
same,AC50,[7],113 µM (active)
same,AC50,[8],85.8 µM (active)
same,AC50,[9],56.3 µM (active)
same,AC50,[10],96.6 µM (active)
same,AC50,[11],19.4 µM (active)
same,outcome,[12],inactive
same,AC50,[13],92.8 µM (active)
same,outcome,[14],inactive
same,AC50,[15],76.5 µM (active)
same,outcome,[16],inactive
same,AC50,[17],72.1 µM (active)
same,outcome,[18],inactive
same,AC50,[19],112 µM (active)
